The text below walks through data of PubChem BioAssay (NCI).

The panel holds about 83,000 compounds, 20% with a hit somewhere; the sample as a whole holds those more often.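 Each cell line was grown in a 96-well plate and treated with one concentration of compound for 48 hours. Values below 10 were considered active.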 A number with no mark means an inactive call. Activity calls are given as the source filed them.

Test systems include RPMI-8226 leukemia; OVCAR-8 ovarian; OVCAR-5 ovarian; OVCAR-4 ovarian; SK-OV-3 ovarian; IGROV1 ovarian; OVCAR-3 ovarian; HS 578T breast; NCI/ADR-RES ovarian; T-47D breast; BT-549 breast; MDA-MB-435 melanoma; SW-620 colon; MCF7 breast; HCT-116 colon; HCC-2998 colon; KM12 colon.
Assay in all cases: NCI-60 one-dose screen, 48 h (100 = growth as untreated, 0 = no growth, -100 = all killed)
Conditions in all cases: 10 µM unless noted

Turning to `NCCCn1c2c(c3cc(-c4ccn[nH]4)ccc3c1=O)C(=O)c1ccccc1-2`, the growth was 51.3% with RPMI-8226 leukemia; 40.6% in the assay with OVCAR-8 ovarian; 98.8% in the assay with OVCAR-5 ovarian; 50.3% with OVCAR-4 ovarian; 81.5% in the assay on SK-OV-3 ovarian; 35.4% in the assay on IGROV1 ovarian. For the same compound, the growth in the assay with OVCAR-3 ovarian is 59%; with HS 578T breast it was 62.3%; in the assay on NCI/ADR-RES ovarian, 45.8%; in the assay with T-47D breast, 73.3%; in the assay with BT-549 breast, 77.3%; in the assay on MDA-MB-435 melanoma it was 63%. For the same compound, the growth with SW-620 colon was 24.6%; in the assay with MCF7 breast, 13%; in the assay on HCT-116 colon, 19.1%; with HCC-2998 colon it was 60.6%; in the assay with KM12 colon, 38.7%.
For the compound `C#CCN(CCCOc1ccc(Cl)cc1Cl)CCCSC(=O)CCCCCN1/C(=C\C=C2/CCCC(/C=C/C3=[N+](CCCCCC(=O)[O-])c4ccccc4C3(C)C)=C2Cl)C(C)(C)c2ccccc21`, the growth with RPMI-8226 leukemia is -22.6% (active); with OVCAR-8 ovarian it was 8.18% (active); with OVCAR-5 ovarian it was 66.4%; in the assay on OVCAR-4 ovarian it was 57.1%; with SK-OV-3 ovarian, 65%; with IGROV1 ovarian, -13.2% (active). For the same compound, the growth in the assay on OVCAR-3 ovarian was 1.44% (active); with HS 578T breast it was 6.47% (active); with NCI/ADR-RES ovarian, 106%; with T-47D breast, -21.4% (active); in the assay with BT-549 breast it was -34.2% (active); in the assay on MDA-MB-435 melanoma it was -60.1% (active). Moreover, the growth is 3.31% (active) with SW-620 colon; 6.92% (active) in the assay with MCF7 breast; 9.39% (active) in the assay on HCT-116 colon; 40.3% in the assay with HCC-2998 colon; 6.88% (active) in the assay with KM12 colon.
On to `COc1cc2c(cc1OCCCOc1cc3c(cc1OC)C(=O)N1CC(F)(F)C[C@H]1C=N3)N=C[C@@H]1CC(F)(F)CN1C2=O`, for which the growth with RPMI-8226 leukemia was -30.7% (active); in the assay with OVCAR-8 ovarian, 17.8%; in the assay with OVCAR-5 ovarian, 14.2%; in the assay with OVCAR-4 ovarian, 35.2%; in the assay with SK-OV-3 ovarian, 46.2%; in the assay with IGROV1 ovarian, 0.757% (active). For the same compound, the growth in the assay on OVCAR-3 ovarian is 22.8%; in the assay with HS 578T breast it was -8.37% (active); in the assay on NCI/ADR-RES ovarian, 76.9%; with T-47D breast, 27.7%; in the assay on BT-549 breast, -38.5% (active); in the assay on MDA-MB-435 melanoma, -11.8% (active). For the same compound, the growth in the assay on SW-620 colon was 1.84% (active); with MCF7 breast, 13.8%; with HCT-116 colon, 4.77% (active); in the assay on HCC-2998 colon it was -7.61% (active); in the assay on KM12 colon it was -18.5% (active).
Consider `C=C(C)[C@@H]1CC[C@]2(C(=O)OCCOCCOCC[P+](c3ccccc3)(c3ccccc3)c3ccccc3)CC[C@]3(C)[C@H](CC[C@@H]4[C@@]5(C)CC[C@H](OC(=O)C(Cl)Cl)C(C)(C)[C@@H]5CC[C@]43C)[C@@H]12`, for which the growth was -39.3% (active) in the assay on RPMI-8226 leukemia; 5.47% (active) in the assay with OVCAR-8 ovarian; 39.3% in the assay with OVCAR-5 ovarian; -0.899% (active) in the assay with OVCAR-4 ovarian; -8.97% (active) in the assay with SK-OV-3 ovarian; 6.43% (active) in the assay on IGROV1 ovarian. The growth with OVCAR-3 ovarian was -43.9% (active); with HS 578T breast, 21.3%; in the assay on NCI/ADR-RES ovarian, 50.2%; in the assay on T-47D breast it was -21.2% (active); in the assay with BT-549 breast, -89.4% (active); in the assay on MDA-MB-435 melanoma, -62.5% (active). The growth is 5.87% (active) in the assay on SW-620 colon; 1.7% (active) in the assay on MCF7 breast; -84.1% (active) in the assay with HCT-116 colon; 12.1% with HCC-2998 colon; -55.7% (active) with KM12 colon.
With `COc1ccc2[nH]c(=O)c(/C=C/C(=O)c3ccccc3OC)cc2c1`, the growth in the assay with RPMI-8226 leukemia was 5.61% (active); in the assay with OVCAR-8 ovarian, 1.18% (active); with OVCAR-5 ovarian it was 12.1%; in the assay on OVCAR-4 ovarian, 50.8%; in the assay with SK-OV-3 ovarian, 6.12% (active); in the assay on IGROV1 ovarian, 14.5%. The growth is 8.25% (active) in the assay with OVCAR-3 ovarian; 8.33% (active) in the assay with HS 578T breast; 10.4% in the assay with NCI/ADR-RES ovarian; -2.02% (active) in the assay on T-47D breast; 18.9% with BT-549 breast; -10% (active) in the assay on MDA-MB-435 melanoma. For the same compound, the growth is 8.4% (active) in the assay with SW-620 colon; 10% in the assay with MCF7 breast; 16% in the assay on HCT-116 colon; 23.1% in the assay with HCC-2998 colon; 4.37% (active) with KM12 colon.
Turning to `COc1ccc2[nH]c3nc4cnccc4cc3c2c1`, the growth in the assay with RPMI-8226 leukemia was 101%; in the assay with OVCAR-8 ovarian, 97%; in the assay with OVCAR-5 ovarian it was 128%; with OVCAR-4 ovarian, 101%; with SK-OV-3 ovarian, 95.3%; with IGROV1 ovarian, 89.3%. Further, the growth in the assay on OVCAR-3 ovarian is 104%; with HS 578T breast, 110%; in the assay on NCI/ADR-RES ovarian, 104%; in the assay on T-47D breast it was 94.6%; in the assay with BT-549 breast it was 104%; in the assay with MDA-MB-435 melanoma, 109%. For the same compound, the growth was 104% in the assay with SW-620 colon; 82% with MCF7 breast; 97.9% in the assay with HCT-116 colon; 117% with HCC-2998 colon; 93.2% with KM12 colon.
With `O=C1Nc2ccc(Cl)cc2/C1=N/c1nc(-c2ccc(F)cc2)cs1`, the growth in the assay with RPMI-8226 leukemia was 8.37% (active); in the assay on OVCAR-8 ovarian, 45.3%; in the assay with OVCAR-5 ovarian, 75%; with OVCAR-4 ovarian it was 32.2%; in the assay on SK-OV-3 ovarian, 56.4%; in the assay with IGROV1 ovarian, 25.6%. Besides, the growth is 39.2% in the assay on OVCAR-3 ovarian; 38.5% with HS 578T breast; 79.8% in the assay with NCI/ADR-RES ovarian; 25.3% in the assay on T-47D breast; 55.4% with BT-549 breast; 9.56% (active) in the assay on MDA-MB-435 melanoma. Besides, the growth with SW-620 colon is 27.7%; with MCF7 breast it was 12.5%; with HCT-116 colon, 28.4%; in the assay with HCC-2998 colon, 42.2%; with KM12 colon, 28.2%.
Take `COc1ccc(-c2[nH]c3ccc(OC)cc3c2C=C(C#N)C#N)cc1`: the growth was -11.5% (active) in the assay with RPMI-8226 leukemia; 57.3% in the assay with OVCAR-8 ovarian; 55.8% in the assay with OVCAR-5 ovarian; 39.5% with OVCAR-4 ovarian; 41.7% in the assay on SK-OV-3 ovarian; 39.1% in the assay on IGROV1 ovarian. Besides, the growth in the assay on OVCAR-3 ovarian was -14.1% (active); in the assay on HS 578T breast it was 52.4%; in the assay on NCI/ADR-RES ovarian it was 1.87% (active); in the assay on T-47D breast, 33.8%; in the assay on BT-549 breast it was 55.1%; with MDA-MB-435 melanoma, -62.5% (active). For the same compound, the growth in the assay on SW-620 colon is 26.5%; with MCF7 breast, 17.1%; in the assay with HCT-116 colon it was 19%; with HCC-2998 colon it was 50.3%; in the assay with KM12 colon, 20.1%.
`COc1cc(/C=N/Nc2nc(-c3ccc(F)cc3)c(C#N)c(N3CCOCC3)n2)ccc1O`: the growth is 87.1% in the assay on RPMI-8226 leukemia; 89.8% in the assay with OVCAR-8 ovarian; 107% with OVCAR-5 ovarian; 89.8% in the assay with OVCAR-4 ovarian; 102% with SK-OV-3 ovarian; 96.7% with IGROV1 ovarian. Also, the growth in the assay with OVCAR-3 ovarian was 103%; in the assay on HS 578T breast it was 102%; in the assay with NCI/ADR-RES ovarian, 102%; with T-47D breast it was 93.6%; with BT-549 breast, 94.3%; in the assay on MDA-MB-435 melanoma it was 97%. Moreover, the growth was 95% in the assay with SW-620 colon; 93.2% with MCF7 breast; 96.8% with HCT-116 colon; 117% in the assay on HCC-2998 colon; 103% in the assay on KM12 colon.
